Our source for the growth inhibition values is PubChem BioAssay (NCI).

Assay [1] is described as follows: NCI Yeast Anticancer Drug Screen. Data for the rad50 strain (AID 155).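 Also: 0% = growth of vehicle-only cultures of the same strain.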 The conditions noted are these: S. cerevisiae rad50 strain growth inhibition; at 50.0 µM; stronger effect = higher value. A digest of the protocol: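 Cells are treated with compound, grown, and their growth is then scored against vehicle-only cultures of the same repair-deficient yeast strain.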
A short description of assay [2]: NCI Yeast Anticancer Drug Screen. Data for the mec2-1 strain (AID 157). The following applies: S. cerevisiae mec2-1 strain, at 50.0 µM, stronger effect = higher value. The method in brief: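 Yeast mec2-1 mutant treated with compound. Readout: growth inhibition vs vehicle controls.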
Assay [3] is described as follows: NCI Yeast Anticancer Drug Screen. Data for the sgs1 mgt1 strain (AID 161).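 Also: 0% = growth of cultures given vehicle only.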 The following applies: S. cerevisiae sgs1 mgt1 strain, at 50.0 µM, stronger effect = higher value. The method in brief:
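Genetically altered yeast, compound exposure, growth inhibition relative to vehicle.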

Assay [4] is described as follows: NCI Yeast Anticancer Drug Screen. Data for the cln2 rad14 strain (AID 165).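 Also: 0% = growth equal to vehicle treated cultures.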 The following applies: S. cerevisiae cln2 rad14 strain, at 50.0 µM, stronger effect = higher value. A digest of the protocol: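 cln2 rad14 yeast strain; compound exposure; growth inhibition read vs vehicle controls.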
Assay [5] can be described thus: NCI Yeast Anticancer Drug Screen. Data for the bub3 strain (AID 167). The following applies: S. cerevisiae bub3 mutant strain, at 50.0 µM, stronger effect = higher value. The method in brief: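 Part of a panel of yeast mutants defective in DNA damage repair or cell cycle regulation. Each strain is grown with compound, and inhibition is calculated relative to solvent-treated cultures.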

Assay [6] is described as follows: NCI Yeast Anticancer Drug Screen. Data for the mlh1 rad18 strain (AID 175). The following applies: S. cerevisiae mlh1 rad18 strain growth inhibition; at 50.0 µM; stronger effect = higher value. A digest of the protocol: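 Yeast w/ defined DNA-repair lesions; compound exposure; growth vs vehicle controls → % inhibition.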

Each structure is given as a SMILES string. Compounds without any hit were thinned out: in the full panel of roughly 79,000, 15% have a hit. A number with no mark means an inactive call. The source made the active and inactive calls. Rule as the data show it: active = growth inhibition above about 70%; inactive = the rest.

As for `O=C(CCCC(=O)Nc1ccc2[nH]c3ccccc3c(=O)c2c1)Nc1ccc2[nH]c3ccccc3c(=O)c2c1`, the growth inhibition in assay [1] was 12.7%; in assay [2], -8.6%; in assay [3], -0.3%; in assay [4], 20.9%; in assay [5], -3.55%; in assay [6] it was 2.95%.
With `CCc1cccc(C)c1NC(=O)C(=O)CC(=O)CCCO`, the growth inhibition was -37.6% in assay [1]; 21.7% in assay [2]; 27.6% in assay [3]; -27.9% in assay [4]; 0.05% in assay [5]; 25.4% in assay [6].
With `CCCC(=O)Oc1ccccc1C1CCCCC1`, the growth inhibition in assay [1] is 15.9%; in assay [2] it was 23.8%; in assay [3], 12.3%; in assay [4], 21.3%; in assay [5], 7.35%; in assay [6], 3.45%.
With `CCC(C)(NC(N)=O)c1ccccc1` (stereo not given), the growth inhibition was -6.9% in assay [1]; 10.4% in assay [2]; -12.1% in assay [3]; -7.5% in assay [4]; -12.9% in assay [5]; -7.35% in assay [6].
Consider `N/N=C(\N)N(Cc1ccccc1)c1ccccc1`, for which the growth inhibition in assay [1] was 10.3%; in assay [2], 25.7%; in assay [3], 2.85%; in assay [4] it was -11.6%; in assay [5] it was -2.6%; in assay [6], 4.75%.
As to `CC(CN1CCCCC1)SSC(C)CN1CCCCC1` (stereo not given), the growth inhibition is 41.8% in assay [1]; 14.9% in assay [2]; 27% in assay [3]; -29.1% in assay [4]; 11.5% in assay [5]; 44.2% in assay [6].
On to `O=[N+]([O-])/C(C(Cl)=C(Cl)Cl)=C(/Cl)Sc1ccccc1`, for which the growth inhibition in assay [1] was 91.8% (active); in assay [2] it was 92.1% (active); in assay [3], 85.7% (active); in assay [4] it was 89.8% (active); in assay [5], 89.1% (active); in assay [6] it was 91.4% (active).
As to `CCc1c(-c2ccccc2)[nH]c(=S)c(C#N)c1C`, the growth inhibition was -8.7% in assay [1]; -1.5% in assay [2]; 26.6% in assay [3]; 2.7% in assay [4]; -1.1% in assay [5]; -3.9% in assay [6].
On to `C1=CCSC(Nc2ccccc2)=NC1`, for which the growth inhibition is 7.65% in assay [1]; 3.35% in assay [2]; -7.05% in assay [3]; -2.6% in assay [4]; 0.75% in assay [5]; -5.85% in assay [6].
Regarding `CC1Cn2c(nccc2=O)S1` (stereo not given), the growth inhibition in assay [1] is -15.1%; in assay [2] it was -14.2%; in assay [3] it was -33.4%; in assay [4], 1.9%; in assay [5], 3.5%; in assay [6], -29.1%.
Consider `COc1ccc(-c2oc3cc(OC)c(OC)c(O)c3c(=O)c2OC)cc1`, for which the growth inhibition in assay [1] was 7.45%; in assay [2], 0.25%; in assay [3], 3.05%; in assay [4], 9.05%; in assay [5], 13.8%; in assay [6], -56.5%.
For `c1ccc(OB(Oc2ccccc2)Oc2ccccc2)cc1`, the growth inhibition in assay [1] was 12.2%; in assay [2] it was 6.65%; in assay [3], -7.25%; in assay [4] it was -39%; in assay [5], 4.2%; in assay [6], -6.7%.
Turning to `Cc1ccc2[nH]c(C)c(C(=O)c3cccnc3)c2c1`, the growth inhibition in assay [1] is -7.55%; in assay [2], 0.85%; in assay [3] it was 13.2%; in assay [4] it was -13.3%; in assay [5], -18.6%; in assay [6] it was -8.4%.
On to `Clc1nncc2sc(-c3ccccc3)nc12`, for which the growth inhibition is 20.9% in assay [1]; -1.7% in assay [2]; 28.1% in assay [3]; 17.4% in assay [4]; 18.3% in assay [5]; -18.3% in assay [6].
With `CC1(C)CCCCCCC2CC2CCCCCC(C)(C)C1=O` (stereo not given), the growth inhibition was 1% in assay [1]; -6.15% in assay [2]; -4.8% in assay [3]; 7.8% in assay [4]; -11.5% in assay [5]; 24.1% in assay [6].
Take `N#CC(c1cc2c(cc1Br)OCO2)N1CCOCC1` (stereo not given): the growth inhibition in assay [1] is 17.5%; in assay [2], 19.4%; in assay [3] it was 10.9%; in assay [4] it was 8.25%; in assay [5], 46%; in assay [6] it was -11.8%.
With `C1COCCN2CCOCCOCCN(CCO1)CCOCC2`, the growth inhibition is 3.6% in assay [1]; 11.2% in assay [2]; -0.25% in assay [3]; 12.7% in assay [4]; 23.6% in assay [5]; 23.7% in assay [6].
`CC1(C(Cl)(Cl)Cl)C=C/C(=N\O)C(Cl)=C1` (stereo not given): the growth inhibition was -2.3% in assay [1]; -10.7% in assay [2]; -1.9% in assay [3]; 4.95% in assay [4]; -8.9% in assay [5]; -7.75% in assay [6].
Take `O=C(CC(=O)C(=O)CC(=O)OCc1ccccc1)OCc1ccccc1`: the growth inhibition in assay [1] is 15%; in assay [2], -19.9%; in assay [3], -0.3%; in assay [4], 11.9%; in assay [5], -21.3%; in assay [6], 2.55%.
Turning to `Clc1c(Cl)c2ccccc2c2ccccc12`, the growth inhibition in assay [1] was 10.1%; in assay [2], -8.4%; in assay [3] it was 11.3%; in assay [4], 8.85%; in assay [5], 32.5%; in assay [6], 4.85%.
